# Assay outcomes as filed in PubChem BioAssay.
# Compounds with a hit are over-represented: about 1.3% of the library has one in this group of screens.
# S1P4 antagonist – S1P4 receptor antagonists, primary screen, cell-based | Sphingosine 1-phosphate receptor 4 (Homo sapiens), O95977 | S1P4-expressing cells, antagonist mode, reporter read-out | inhibition, % at 4.98 µM | 220,000 tested, 0.26% active | AID 1510, 2009; in the data active = inhibition above about 29%;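 note: 0% = wells stimulated with agonist and 100% = vehicle wells without agonist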
# GALR2 agonist – GALR2 receptor agonists, primary screen, cell-based; AID 803, 2007; activation, % (no concentration beside the values); 140,000 tested, 0.48% active; GALR2-expressing cells, agonist activation read-out; in the data active = activation above about 5%, passing the limit was not always enough;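 note: 0% = vehicle buffer wells and 100% = reference agonist at full effect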
# S1P4 agonist – S1P4 receptor agonists, primary screen, cell-based | activation, % at 4.98 µM | 220,000 tested, 0.35% active | S1P4-expressing cell line, agonist reporter assay | AID 1509, 2009; in the data active = activation above about 11%;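 note: 0% = DMSO vehicle and 100% = reference agonist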
# S1P3 antagonist – S1P3 receptor antagonists, primary screen, cell-based; Sphingosine 1-phosphate receptor 3 (Homo sapiens), Q99500; CHO S1P3 NFAT-BLA reporter, FRET fluorescence, antagonist mode; 170,000 tested, 0.27% active; inhibition, % at 4.98 µM; AID 485, 2006;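 active = inhibition above the plate cutoff, the mean inhibition of test wells on that plate plus 3 SD, cut at about 28% in these data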;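 note: cells challenged with S1P at its EC80 of 0.8 µM; blue over green emission ratio from cleaved BLA substrate after 4 h stimulation; 0% = S1P-stimulated wells and 100% = unstimulated DMSO-only wells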
# Target sequence (Q99500 whole entry, looked up): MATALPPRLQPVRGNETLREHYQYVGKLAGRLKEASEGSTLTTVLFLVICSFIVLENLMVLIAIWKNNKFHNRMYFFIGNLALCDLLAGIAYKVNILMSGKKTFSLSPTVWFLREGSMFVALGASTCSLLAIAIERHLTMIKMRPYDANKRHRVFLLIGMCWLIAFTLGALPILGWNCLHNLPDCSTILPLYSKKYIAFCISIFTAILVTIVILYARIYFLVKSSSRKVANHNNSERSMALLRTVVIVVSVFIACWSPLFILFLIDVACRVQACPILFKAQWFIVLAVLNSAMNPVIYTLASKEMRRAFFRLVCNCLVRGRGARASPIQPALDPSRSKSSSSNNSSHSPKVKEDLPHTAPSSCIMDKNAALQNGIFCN
# GALR2 blocker – GALR2 antagonists in receptor-expressing cells, primary screen; AID 828, 2007; antagonist mode; 140,000 tested, 0.39% active; Galanin receptor type 2 (Homo sapiens), O43603; inhibition, % at 4 µM;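 note: cells stimulated with galanin 1-16 at roughly its EC80; 0% = agonist challenge control and 100% = basal control without agonist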
# GALR2 blk conf – GALR2 antagonists, retest of hits, confirmation, cell-based; shares compounds with GALR2 blocker; GALR2-expressing cells, antagonist mode, inhibition; inhibition, % at 4 µM; 480 tested, 60% active;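 note: cells stimulated with galanin at about its EC80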
# BLA inhib ctr – inhibitors of NFAT-driven beta-lactamase reporter, confirmation, counter-screen for GALR2 antagonist project, CHO NFAT-bla cells, FRET readout; shares compounds with GALR2 blocker; AID 867, 2007; thapsigargin-stimulated; inhibition, % at 4.2 µM; 480 tested, 36% active;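 active = inhibition above the mean inhibition across tested compounds plus 3 SD, cut at about 27% in these data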;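 note: 0% = 500 nM thapsigargin stimulated wells and 100% = unstimulated BSA only wells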
# Active calls of the source: *; nt = no result given. Cut-off read from the data, not from the text of the source, unless noted: active = inhibition above about 27%; inactive = the rest.
SMILES,S1P4 antagonist,GALR2 agonist,S1P4 agonist,S1P3 antagonist,GALR2 blocker,GALR2 blk conf,BLA inhib ctr
Cc1ccc(Cl)c(OC(=O)c2ccc(N3CCOCC3)c([N+](=O)[O-])c2)c1,-1.7,-0.7,-0.3,-3.9,3.1,nt,nt
CCOC(=O)C1(Cc2ccc(Cl)cc2)CCN(C(=O)CCc2cnccn2)CC1,-30.3,nt,0.4,-14.6,nt,nt,nt
Cc1cnc(NC(=O)Cc2c[nH]c3ccccc23)s1,-4.9,-2.6,-1.6,nt,33.3*,25.0,4.8
O=C1C=CC(=O)C(C2=C3C(=O)N(CCc4ccccc4)CC(=O)N3CCC2)=C1,-2.0,0.2,-0.5,-12.7,39.5*,60.2*,80.9*
COc1cccc(C(=O)Nc2c[nH]c(=O)[nH]c2=O)c1,-16.8,nt,2.2,-2.3,nt,nt,nt
CC(C)(C)NC(=O)C(c1ccc(F)cc1)N(Cc1cccs1)C(=O)c1ccc(CN2CCOCC2)o1 (stereo not drawn),-8.1,nt,-0.4,-6.9,nt,nt,nt
O=C(NCCCN1CCCC1=O)C1CCCO1 (stereo not drawn),-1.1,nt,0.6,-7.5,nt,nt,nt
O=C1C=C(NC2=CC3OC(c4ccccc4)OCC3OC2=O)CCC1 (stereo not drawn),-14.9,-0.8,-0.6,-2.1,69.6*,84.1*,73.8*
C/C(=N\NC(=S)Nc1ccc(C)c(C)c1)c1ccc(N2CCOCC2)cc1,-5.5,-0.4,-1.8,-15.2,-5.9,nt,nt
CCOC(=O)CSc1nc(C)cc(=O)[nH]1,-19.8,-2.8,-0.6,-6.3,32.1*,3.9,-6.0
N#CC1=C(N)Nc2nc3ccccc3n2C1c1ccc(Cl)cc1 (stereo not drawn),-1.1,-0.7,0.0,3.2,31.9*,27.4*,45.9*
COc1ccc(-c2nnc(SCc3nc4ccccc4s3)n2C(C)C)cc1,18.7,-2.6,1.4,nt,28.6*,1.8,4.9
N=c1oc2ccc3ccccc3c2cc1-c1nc(-c2ccccc2)cs1,-35.0,1.0,1.4,-7.2,5.0,nt,nt
COCCOC(=O)C1=C(C)N=C2SCCC(=O)N2C1c1cc(Br)ccc1OC (stereo not drawn),nt,nt,nt,12.3,nt,nt,nt
CCn1c2ccc(C)cc2c2nc3cc(C(=O)O)ccc3nc21,-12.7,-0.7,2.1,22.2,27.6*,33.5*,4.5
COc1ccc(-c2ccc3c(N)c(C(=O)c4cccc(OC)c4)sc3n2)cc1,-11.3,-2.7,-1.4,nt,29.4*,20.3,23.3
COc1ccc(CC(=O)NCC(=O)N/N=C(/C)c2ccco2)cc1,11.5,nt,-0.4,8.9,nt,nt,nt
CCOC(=O)CC(=O)CSc1nc2c(c(-c3cccs3)c1C#N)CCC2,-8.3,0.2,2.1,-6.3,-9.5,nt,nt
CCC(=O)Nc1cc(C(=O)OCc2ccc(C(=O)Oc3ccccc3)cc2)ccc1C,-19.4,-0.2,1.4,0.6,1.8,nt,nt
CCc1nnc(NC(=O)C=C(C)C)s1,-14.1,-4.5,-1.7,nt,27.7*,9.2,11.0
COc1ccc2[nH]c3c(NCc4ccco4)ncnc3c2c1,-21.9,-2.4,-1.2,nt,28.1*,22.6,8.1
CCOc1ccc(Nc2nc3cc(S(=O)(=O)CC)ccc3o2)cc1,-5.2,nt,0.8,-3.4,nt,nt,nt
CCOC(=O)c1c(C)nc2sc(C(=O)Nc3ccc(C(C)=O)cc3)c(N)c2c1-c1ccc(OC)cc1,26.2,1.9,0.6,nt,29.8*,20.5,37.5*
COc1cccc(N2CCN(c3ncnc4c3[nH]c3ccc(F)cc34)CC2C)c1 (stereo not drawn),22.0,-2.4,-3.7,nt,50.6*,71.9*,57.9*
O=C(CN(CC1CCCO1)C(=O)CCC(=O)Nc1ccccn1)NCc1ccccc1 (stereo not drawn),-13.4,-3.3,0.2,nt,29.7*,8.2,8.8
SMILES,S1P4 antagonist,GALR2 agonist,S1P4 agonist,S1P3 antagonist,GALR2 blocker,GALR2 blk conf,BLA inhib ctr
COc1ccc(OC)c(NC(=O)CSc2ncnc3c2cnn3-c2ccccc2Cl)c1,-3.8,-0.6,-0.5,nt,31.4*,48.5*,18.1
Cc1ccc(NC(=O)N2CCCn3c(SCC(=O)c4ccccc4)nnc32)cc1,-2.3,nt,-0.7,-0.2,nt,nt,nt
COc1cccc(N2CCN(c3ncnc4c3[nH]c3ccccc34)CC2C)c1 (stereo not drawn),8.1,-0.4,-0.8,nt,21.1,nt,nt
C=CCSC(=C(C#N)C#N)c1cc2c([nH]1)CCCC2,6.5,-1.4,1.5,nt,30.6*,27.0*,17.2
Cc1cccn2c(=O)c3cc(S(=O)(=O)c4ccccc4)c(=N)n(CC4CCCO4)c3nc12 (stereo not drawn),-10.1,nt,-0.9,-4.1,nt,nt,nt
O=C(CCl)N(c1ccccc1)c1c[nH]c2ccccc12,8.3,-2.9,-2.5,nt,36.9*,38.2*,18.4
CC(=O)OCC1=C(C(=O)O)N2C(=O)C(NC(=O)c3ccc(COc4cccc(Cl)c4Cl)o3)C2SC1 (stereo not drawn),6.1,nt,-0.9,2.1,nt,nt,nt
O=[N+]([O-])c1cc(/C=N/O)ccc1Oc1ccccc1Cl,-9.2,nt,0.9,-9.0,nt,nt,nt
CN1CCN(NC(=O)c2ccc(Cl)c(S(=O)(=O)Nc3ccc(Cl)cc3)c2)CC1,-14.8,nt,0.3,-9.0,nt,nt,nt
COc1ccccc1Nc1nc(-c2c(C)[nH]c3ccccc23)cs1,9.9,2.4,-0.1,8.4,30.4*,18.2,15.4
CCn1c2ccc(Cl)cc2c2nc3ccccc3nc21,-0.7,-0.1,1.2,nt,4.7,nt,nt
CCCC(C)NC(=O)COc1ccc(Sc2ccc(OCC(=O)NC(C)CCC)cc2)cc1 (stereo not drawn),-13.7,-0.6,1.1,1.4,-1.0,nt,nt
CSCCC(NC(=O)c1ccccc1Br)C(=O)Nc1ccc(C)cc1 (stereo not drawn),-18.0,-0.4,0.1,-2.1,9.1,nt,nt
Oc1c(Cl)cccc1C=Nc1cc(C(F)(F)F)ccc1N1CCCC1,13.9,-1.9,-4.0,nt,31.9*,15.6,16.9
Cc1ccn(CCC(=O)N2CCCC(CCC(=O)NCc3ccc(F)c(F)c3)C2)n1 (stereo not drawn),-18.6,nt,-0.6,-13.5,nt,nt,nt
COc1ccc(CCNc2c(C)c(C)nc3ncnn23)cc1,-13.0,-0.7,-0.6,35.5,30.9*,39.2*,8.9
CCCOc1ccccc1C1NC(=O)NC(C)=C1C(=O)OCCOCC (stereo not drawn),-22.1,-2.1,-0.3,9.5,-10.9,nt,nt
CCOC(=O)C(=CNc1ccc(NC2=NCC(C)S2)cc1)C(=O)OCC (stereo not drawn),-14.3,2.1,1.1,19.6,32.6*,45.0*,37.2*
CCOC(=O)c1cccc(NC(=S)NCc2ccc(C)cc2)c1,-8.5,nt,-0.3,-7.7,nt,nt,nt
O=C(COC(=O)c1ccccc1C(=O)c1ccc(Cl)c([N+](=O)[O-])c1)NC1CCCCCC1,19.7,-2.2,-3.0,nt,31.2*,64.2*,51.6*
Cc1ccc(-c2cc(C(=O)N(C)Cc3cnn(C)c3C)c3cc(Br)ccc3n2)cc1,-3.0,-0.4,0.2,1.6,28.1*,23.9,6.4
O=C1CCC(=O)N1CCSC(=S)N1CCOCC1,6.2,nt,0.6,-18.9,nt,nt,nt
